# A selection: hits, their analogues and other compounds. The true share with any hit is near 1.6%.
# KCNQ2 inh – rat KCNQ2 potassium channel inhibitors, primary screen, cell-based, CHO-K1, FluxOR thallium flux, B-score | Potassium voltage-gated channel subfamily KQT member 2 (Rattus norvegicus), O88943 | 20 min; hits give low values | B-score at 10 µM | hit rate 1.1% among 310,000 | AID 2156, 2009;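 active = fluorescence ratio B-score at most minus 3 library SDs, with starting brightness B-score within 2 library SDs, cut at about -5.5 in these data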
# KCNQ2 pot – potentiators of rat KCNQ2 potassium channel; Potassium voltage-gated channel subfamily KQT member 2 (Rattus norvegicus), O88943; CHO-K1 KCNQ2, FluxOR thallium flux fluorescence; hits give high values; B-score at 10 µM; hit rate 0.54% among 310,000; AID 2239, 2010;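 active = fluorescence ratio B-score at least 3 SD of library B-scores, with initial fluorescence B-score within 3 of them, cut at about 5.3 in these data; same plate scores as AID 2156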;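 also: B-score of peak minus minimum over baseline fluorescence ratio after K+ and Tl+ stimulus; positive B-score means potentiation of KCNQ2 with more thallium influx and brighter signal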
# Kir21 confirm – mouse Kir2.1 channel blockers, retest, confirmation, cell-based, FluxOR thallium flux, duplicate. shares compounds with KCNQ2 pot. Kir2.1-expressing cells, FluxOR thallium flux fluorescence; hits give low values. Tl flux remaining, % of negative control (hits give low values), % at 10 µM. hit rate 41% among 2,300. AID 2032, 2009;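 active = Primary-screen hit whose thallium flux fell at least 3 control SD below untreated wells in both duplicates, with normal baseline fluorescence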;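 also: 0% = blank wells without stimulus and 100% = stimulated no-compound controls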
# Target sequence (P35561 whole entry, looked up): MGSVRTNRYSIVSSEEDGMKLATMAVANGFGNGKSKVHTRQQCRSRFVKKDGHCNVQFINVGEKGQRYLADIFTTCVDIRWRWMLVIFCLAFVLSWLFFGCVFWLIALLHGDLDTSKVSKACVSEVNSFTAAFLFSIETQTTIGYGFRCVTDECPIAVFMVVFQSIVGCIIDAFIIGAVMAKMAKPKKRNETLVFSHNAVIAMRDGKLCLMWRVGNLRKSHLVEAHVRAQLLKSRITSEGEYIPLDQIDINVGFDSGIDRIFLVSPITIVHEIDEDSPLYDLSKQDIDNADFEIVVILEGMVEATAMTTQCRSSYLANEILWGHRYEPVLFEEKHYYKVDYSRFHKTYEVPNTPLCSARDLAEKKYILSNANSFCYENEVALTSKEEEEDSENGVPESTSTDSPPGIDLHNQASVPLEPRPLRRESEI
# HEK293 ctr – alters thallium flux in parental HEK293 cells, Kir2.1 counter-screen. shares compounds with KCNQ2 pot. FluxOR thallium flux fluorescence; 0% = unstimulated blank wells. FluxOR signal as % of negative control (100 = no effect), % at 10 µM. hit rate 19% among 2,300;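 active = dye signal at least 3 control SD above or below untreated wells in both duplicates, raw fluorescence within 3, either direction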;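 also: percent is based on the flux ratio of peak minus minimum fluorescence over baseline F0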
# CHO-K1 ctr – nonspecific thallium flux increase in parental CHO-K1, confirmation, counter-screen for KCNQ2 potentiator project, cell-based, FluxOR thallium flux, duplicate; shares compounds with KCNQ2 pot; parental CHO-K1 cells, FluxOR thallium flux fluorescence; zero = vehicle mean+3SD, 100% = vehicle-minus-blank window; activity increase over 3SD of controls, % at 10 µM; hit rate 43% among 1,200; AID 2282, 2010;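 active = signal rise of at least 3 SD above the untreated control mean, in both duplicate wells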;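 also: counter screen of KCNQ2 potentiator hits so any rise reflects channel-independent effects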
# KCNQ1 pot spec – human KCNQ1 channel potentiation off-target, confirmation, selectivity assay for KCNQ2 potentiator project, cell-based, CHO, FluxOR thallium flux. AID 2283, 2010. shares compounds with KCNQ2 pot. hit rate 28% among 1,200. CHO KCNQ1 stable, FluxOR thallium flux fluorescence; beyond 3SD, as % of vehicle-control signal. activation over 3SD threshold, % at 10 µM;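 active = fluorescence ratio rise of at least 3 SD of vehicle wells above their mean, in both replicate wells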;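 also: 0% = vehicle mean plus 3 SD and 100% = vehicle minus unstimulated blank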
# KCNQ2 pot conf – rat KCNQ2 channel potentiators, confirmation, cell-based, CHO, FluxOR thallium flux, duplicate; CHO-KCNQ2 cells, FluxOR thallium flux fluorescence; shares compounds with KCNQ2 pot; hit rate 68% among 1,200; potentiation, less the hit threshold, % at 10 µM;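 active = fluorescence ratio rising 3 SD or more over the vehicle control mean in both replicates, plus primary screen hit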;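 also: peak minus minimum thallium fluorescence divided by baseline after K/Tl stimulus; 0% = vehicle mean plus 3 SD and 100% = vehicle minus unstimulated blank difference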
# Kir21 spec – mouse Kir2.1 channel activation off-target, confirmation, selectivity assay for KCNQ2 potentiator project, cell-based, HEK293, FluxOR thallium flux. HEK293 Kir2.1, FluxOR thallium flux fluorescence. activity over 3SD threshold, % at 10 µM. shares compounds with KCNQ2 pot. hit rate 2% among 1,200. AID 2345, 2010;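 active = fluorescence ratio rise of at least 3 SD above the vehicle-control mean, seen in both replicates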;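 also: 0% = vehicle mean plus 3 SD and 100% = vehicle minus no-stimulus blank window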
# KCNQ2 W236L pot – potentiators of retigabine-insensitive KCNQ2 W236L, mechanism study for KCNQ2 potentiator project, cell-based, rat KCNQ2 W236L, CHO, automated patch clamp. current increase over 3SD of negative controls (%), hits give high values, % at 25 µM. shares compounds with KCNQ2 pot. AID 2558, 2010. hit rate 10% among 940. automated patch clamp current;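 active = current increase at least 3 SD of the untreated controls above them in both duplicate recordings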
# Active calls of the source: *; i = inactive; / = not tested or not shown.
SMILES,KCNQ2 inh,KCNQ2 pot,others
Cc1cc(C)n2ncc(/C(N)=N/OC(=O)Nc3ccccc3)c2n1,i,1.6,
CC1(C)C2CC=C(/C=N/NC(=S)NCCc3ccccc3)C1C2 (configuration not stated),i,5.5*,Kir21 confirm=i;HEK293 ctr=i;CHO-K1 ctr=-15;KCNQ1 pot spec=-16;KCNQ2 pot conf=-18;Kir21 spec=-26
CC(c1ccccc1C(O)c1ccccc1)N(C)C (configuration not stated),i,0.59,
COc1cc(C(=O)Nc2ccc(N3CCCS3(=O)=O)cc2)c([N+](=O)[O-])cc1OC,i,/,
S=c1[nH]nc(-c2ccco2)n1/N=C/C(Cl)=C/c1ccccc1,i,7.2*,Kir21 confirm=i;HEK293 ctr=129%*;CHO-K1 ctr=-21;KCNQ1 pot spec=-16;KCNQ2 pot conf=-3;Kir21 spec=-36;KCNQ2 W236L pot=i
O=C(Nc1nnc(-c2ccc3c(c2)CCCC3)o1)c1ccccc1Cl,i,9.4*,Kir21 confirm=i;HEK293 ctr=i;CHO-K1 ctr=-22;KCNQ1 pot spec=-15;KCNQ2 pot conf=12*;Kir21 spec=-21;KCNQ2 W236L pot=i
CCc1ccc(C(=O)c2ccccc2C(=O)O)s1,i,/,
CCOc1ccc(Nc2ccnc3cc(Cl)ccc23)cc1,i,/,
CCN(CCn1cccn1)C(=O)CC1C(=O)NCCN1CCc1ccccc1 (configuration not stated),i,/,
CCOC(=O)N1C=CC=C[C@@H]2[C@@H](N3C(=O)c4ccccc4C3=O)C(=O)N21,i,/,
O=C(NC(=S)Nc1ccccc1N1CCCC1)c1ccco1,i,7.5*,Kir21 confirm=i;HEK293 ctr=182%*;CHO-K1 ctr=69*;KCNQ1 pot spec=-30;KCNQ2 pot conf=-8;Kir21 spec=-42;KCNQ2 W236L pot=i
COc1ccc(Sc2ccccc2CN(C)C)cc1OC,i,0.47,
Cc1oc(-c2ccc(-c3ccccc3)cc2)nc1CN1CCN(CC(=O)N(C)C)CC1,i,0.3,
CCCCC(=O)Nc1cccc(-c2nn3c(C)nnc3s2)c1,i,/,
CCc1ccc(OCC(=O)NCc2ccco2)c(Br)c1,i,7.8*,Kir21 confirm=i;HEK293 ctr=i;CHO-K1 ctr=-25;KCNQ1 pot spec=-14;KCNQ2 pot conf=22*;Kir21 spec=-21;KCNQ2 W236L pot=i
COc1ccc(S(=O)(=O)n2ccc(-c3ccc4c(c3)CCC(C)(C)O4)n2)cc1,i,8.2*,Kir21 confirm=i;HEK293 ctr=i;CHO-K1 ctr=3.8*;KCNQ1 pot spec=-18;KCNQ2 pot conf=-10;Kir21 spec=-29
COc1ccc(-c2cc(C(F)(F)F)n3nc(C)cc3n2)cc1,i,/,
O=C(N=C1c2ccccc2CN1c1ccc(F)c(Cl)c1)c1cccnc1Cl,i,/,
CN(C)CC(=O)Nc1cc(C(F)(F)F)ccc1Cl,i,0.07,
COC(=O)[C@H](Cc1ccccc1)NC(=O)c1cc(COc2c(F)cccc2F)on1,i,1.9,
O=Cc1ccc(OCC(=O)N2CCOCC2)cc1,i,/,
Cc1ccc(CNC(=O)NCc2ccccc2)cc1,i,1.7,
CCN(CC(=O)Nc1ccc(NC(C)=O)cc1)C(=O)c1ccccc1CCc1ccccc1,i,2.1,
CC1CCCCN1C(=S)NCc1ccco1 (configuration not stated),i,1.9,
C[C@H]1CCC[C@]2(O[C@H](CCO)C[C@@H](O)[C@@H]2O)O1,i,0.33,
SMILES,KCNQ2 inh,KCNQ2 pot,others
Cc1ccc(OCC(=O)N2CCc3ccccc3C2)c(Br)c1,i,/,
O=C(c1cccc(C(F)(F)F)c1)C1CCCN(C(=O)CN2CCOC2=O)C1 (configuration not stated),i,/,
C=CCNCc1cccn1-c1sc2c(c1C#N)CCCC2,i,0.43,
O=C(CC12CC3CC(CC(C3)C1)C2)Nc1cccc2ncccc12,i,11*,Kir21 confirm=i;HEK293 ctr=i;CHO-K1 ctr=-17;KCNQ1 pot spec=-16;KCNQ2 pot conf=45*;Kir21 spec=-28;KCNQ2 W236L pot=i
Cc1ccc(S(=O)(=O)N2CCOCC2)cc1NC(=O)COc1cccc(Oc2ccccc2)c1,i,/,
Cc1ccc(C)c(COC(=O)CCN=C2NS(=O)(=O)c3ccccc32)c1,i,/,
O=C1/C(=C2\C(=O)N(Cc3ccc(F)cc3)c3ccccc32)SC(=S)N1CCS(=O)(=O)O,i,/,
CCc1ccc(S(=O)(=O)NC(=S)NC2CCCCC2)cc1,i,8.9*,Kir21 confirm=i;HEK293 ctr=302%*;CHO-K1 ctr=-18;KCNQ1 pot spec=-18;KCNQ2 pot conf=52*;Kir21 spec=-28;KCNQ2 W236L pot=i
CCCCOc1ccc(N(CC(=O)NCc2ccccc2)C(=O)c2csnn2)cc1,i,/,
Cc1ccc(-c2nc(NC(=O)CSc3cc(C)c4ccccc4n3)ns2)cc1,i,/,
O=S(=O)(c1ccccc1)N1CCCc2ccccc21,i,/,Kir21 confirm=64%*;HEK293 ctr=i
CCn1cc(CN2CCC(n3nccc3NC(=O)C3CCCC3)CC2)cn1,i,0.06,
Cc1ccc(S(=O)(=O)NCCNc2ccc([N+](=O)[O-])cc2C(F)(F)F)cc1,i,/,
COc1ccc(OC)c(C(C)NC(=O)C23CC4CC(CC(C4)C2)C3)c1 (configuration not stated),i,4.8,
COc1cc(NC(=O)CSCc2ccc(Cl)cc2)c(C(=O)O)cc1OC,i,0.05,
NC(=O)NC(Cc1ccccc1)C(=O)NCCCSc1ccccc1 (configuration not stated),i,/,
